{
  "source": "PubChem BioAssay AID2551",
  "about": "(National Center for Advancing Translational Sciences (NCATS), 2010)",
  "note": "The campaign covered roughly 310,000 compounds. About 17,000 (5.5%) were called active. Not shown: some 11% with an inconclusive outcome. The list comes from a sample in which actives are over-represented; it also holds similar structures and randomly drawn compounds. A number with no mark means an inactive call. Calls follow the shape of the dose curve; as a rule, active = well fitted inhibition curve with a large enough effect; inconclusive = small, poorly fitted or top-dose-only effect, or effect the other way; inactive = no such curve, though single readings can be large or run the other way. % is scaled to controls: 0 for no effect and ±100 for the full control effect; potency is read from the fitted curve at half-maximal effect.",
  "data": [
    {"biological_target": "Nuclear receptor ROR-gamma (Mus musculus) (UniProt P51450)", "sequence (P51450 whole entry, looked up, the tested form may be a part)": "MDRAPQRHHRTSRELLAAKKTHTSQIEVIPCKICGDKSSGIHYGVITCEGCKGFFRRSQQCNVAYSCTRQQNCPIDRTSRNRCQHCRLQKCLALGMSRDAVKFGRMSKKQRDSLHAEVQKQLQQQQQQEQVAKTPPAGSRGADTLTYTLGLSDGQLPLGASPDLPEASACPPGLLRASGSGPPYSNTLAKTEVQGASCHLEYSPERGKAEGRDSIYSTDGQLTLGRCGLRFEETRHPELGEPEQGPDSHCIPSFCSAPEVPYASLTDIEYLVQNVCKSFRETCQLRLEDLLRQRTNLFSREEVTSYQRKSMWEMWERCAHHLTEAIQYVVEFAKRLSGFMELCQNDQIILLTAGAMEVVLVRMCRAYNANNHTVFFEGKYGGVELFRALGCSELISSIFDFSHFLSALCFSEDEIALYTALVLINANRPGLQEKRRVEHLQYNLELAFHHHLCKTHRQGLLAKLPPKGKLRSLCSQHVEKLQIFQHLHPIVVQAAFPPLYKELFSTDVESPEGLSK", "assay": "qHTS for inhibitors of ROR gamma transcriptional activity; also: nearly all actives have a fitted effect of over 60% in size", "conditions": "Drosophila S2 Gal4-RORgamma UAS-luciferase reporter, 20 h; series mostly up to 53.6 µM; activity change, negative = inhibition: at the top concentration", "method_in_brief": "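Schneider cells (Drosophila), stable Gal4 DBD–ROR gamma + UAS-luc; 1 hr cmpd preincubation; Cu2+ induction 700 uM final; 20 hr ambient; luminescence.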", "units": {"activity change, negative = inhibition": "%"}, "values": [
      {"compound": "O=C(c1ccc[nH]c1=S)N1CCN(S(=O)(=O)c2ccc(Br)cc2Cl)CC1", "Potency": "22.4 µM (active)"},
      {"compound": "COC(=O)c1cc(OCC(=O)NC2CCCc3ccccc32)cc(C(=O)OC)c1", "note": "(stereo not drawn)", "activity change, negative = inhibition": -9.26},
      {"compound": "COc1ccc(C(=O)NC(C)CCc2ccccc2)c(OC)c1", "note": "(stereo not drawn)", "activity change, negative = inhibition": 38.8},
      {"compound": "Cc1cc(-c2n[nH]c(=S)n2/N=C/c2ccco2)n[nH]1", "activity change, negative = inhibition": -0.905},
      {"compound": "O=C(CCN1C(=O)[C@@H]2Cc3ccccc3CN2C1=O)NCCc1ccccc1", "activity change, negative = inhibition": -0.45},
      {"compound": "COC(=O)COc1ccc2c(=O)c(Oc3ccccc3Br)coc2c1", "activity change, negative = inhibition": -14.6},
      {"compound": "CCOc1c2ccc(C(=O)NCc3ccc4c(c3)OCO4)cc2nn1C", "activity change, negative = inhibition": -5.74},
      {"compound": "COc1cc(C(=O)N[C@@H](C)C(=O)NCc2ccco2)cc(OC)c1OC", "activity change, negative = inhibition": -0.487},
      {"compound": "Cc1ccc(-c2csc(NC(=O)c3cnccn3)n2)cc1C", "Potency": "2.24 µM (active)"},
      {"compound": "CCC(C(=O)OC)n1cnc2scc(-c3ccc(C)cc3)c2c1=O", "note": "(stereo not drawn)", "activity change, negative = inhibition": 12.9},
      {"compound": "CN(CCc1ccccn1)C(=O)c1ccc(OC2CCN(Cc3ccccn3)CC2)cc1", "activity change, negative = inhibition": -15},
      {"compound": "CCCCC(=O)NCc1ccc(F)cc1", "activity change, negative = inhibition": 3.75},
      {"compound": "COc1cccc(NC(=O)NCc2ccc(F)cc2)c1", "activity change, negative = inhibition": 13.4},
      {"compound": "Oc1c(Cl)cc(Cl)c(Cl)c1Cc1c(O)c(Cl)cc(Cl)c1Cl", "Potency": "5.62 µM (active)"},
      {"compound": "c1ccc(CN2CCC(N=C3NN=C(c4ccc5c(c4)OCCO5)CS3)CC2)cc1", "Potency": "10 µM (active)"},
      {"compound": "Cc1ccc(C2CCN(C(=S)Nc3cccc(Cl)c3)C2)cc1", "note": "(stereo not drawn)", "Potency": "10 µM (active)"},
      {"compound": "CN(C)C(=O)c1cc(Br)ccc1Cl", "activity change, negative = inhibition": 5.62},
      {"compound": "Cc1occc(=O)c1OCc1ccc(F)cc1", "activity change, negative = inhibition": -1.17},
      {"compound": "Cc1cccc(N(C(=O)Cn2nnc(-c3ccc(C)o3)n2)C(C(=O)NC2CCCC2)c2ccncc2)c1", "note": "(stereo not drawn)", "activity change, negative = inhibition": -41.8},
      {"compound": "CC1CCCCC1NC(=O)CCS(=O)(=O)c1ccc2c(c1)NC(=O)CO2", "note": "(stereo not drawn)", "activity change, negative = inhibition": -15.6},
      {"compound": "O=C(CCC(=O)c1cccs1)NCc1ccccc1", "activity change, negative = inhibition": -6.72},
      {"compound": "COC(=O)CCc1ccccc1S(=O)(=O)N(CCC(=O)OC)Cc1ccccc1", "activity change, negative = inhibition": -5.18},
      {"compound": "CC(=O)Nc1ccc(S(=O)(=O)Oc2ccc(/C=N/N=C3/NC(=O)C(CC(=O)O)S3)cc2)cc1", "note": "(stereo not drawn)", "activity change, negative = inhibition": -0.673},
      {"compound": "O=C(NC1CCC(O)CC1)c1ccccc1OCc1ccc(F)cc1", "note": "(stereo not drawn)", "activity change, negative = inhibition": 4.09},
      {"compound": "CCOc1ccccc1-c1nc(CN2CCC(C(=O)N3CCOCC3)CC2)c(C)o1", "activity change, negative = inhibition": -0.916},
      {"compound": "COc1ccc(-c2cc(C(=O)NCc3ccco3)no2)cc1OC", "activity change, negative = inhibition": 44.4},
      {"compound": "CCOC(=O)N1CCN(C(=O)c2cn(C)c3ccc(S(=O)(=O)N(CC)CC)cc3c2=O)CC1", "activity change, negative = inhibition": -12.9},
      {"compound": "O=C(c1ccccc1)c1ccc(C(=O)N2CCN(c3ccccc3)CC2)cc1", "activity change, negative = inhibition": -4.53},
      {"compound": "Cn1c(=O)n(C)c2cc(C(=O)Nc3ccc(Br)cc3)ccc21", "activity change, negative = inhibition": -36.7},
      {"compound": "COc1cccc(NC(=O)[C@H](Cc2c[nH]c3ccccc23)NC(=O)[C@@H]2Cc3ccccc3CN2)c1", "activity change, negative = inhibition": 13.9},
      {"compound": "COc1ccccc1N=Cc1c(O)c2ccccc2oc1=O", "activity change, negative = inhibition": -38.7},
      {"compound": "S=c1nc2ccccc2c2nc(-c3cccnc3)[nH]n12", "Potency": "0.447 µM (active)"},
      {"compound": "O=C(NCC(=O)N(c1ccccc1)C(C(=O)NCC1CCCO1)c1ccccc1)c1cccs1", "note": "(stereo not drawn)", "activity change, negative = inhibition": -4.7},
      {"compound": "CCC1OC(c2ccc([N+](=O)[O-])cc2)=Nc2ccccc21", "note": "(stereo not drawn)", "activity change, negative = inhibition": 19.1},
      {"compound": "CC(C)(C)c1cc(C(=O)N/N=C/c2ccc([N+](=O)[O-])s2)n[nH]1", "activity change, negative = inhibition": -30.6},
      {"compound": "Nc1nnnn1CC(=O)N/N=C/c1ccc(-c2cccc(Cl)c2)o1", "activity change, negative = inhibition": -17.9},
      {"compound": "Cc1ccc(C(=O)N/N=C\\c2cc(Br)c(Br)o2)cn1", "Potency": "11.2 µM (active)"},
      {"compound": "CC1CCN(S(=O)(=O)c2ccc3c(ccn3CC(=O)O)c2)CC1", "activity change, negative = inhibition": -0.22},
      {"compound": "Clc1ccc(CN2CCCCCC2)cc1Cl", "activity change, negative = inhibition": -12.3},
      {"compound": "CCOc1ccc(N(CC(=O)NCCOc2ccccc2OC)S(=O)(=O)c2ccccc2)cc1", "activity change, negative = inhibition": -29.8},
      {"compound": "CCOC(=O)c1c(-c2ccccc2)csc1NC(=S)NC(=O)c1ccccc1", "Potency": "2.82 µM (active)"},
      {"compound": "COCCCn1c(Cc2csc(Nc3cccc(Cl)c3)n2)nnc1SCC(=O)OC1CCCCC1", "Potency": "11.2 µM (active)"},
      {"compound": "COc1ccc(CNS(=O)(=O)c2cc(-c3cc(C)no3)ccc2C(C)C)cc1", "activity change, negative = inhibition": 31.8},
      {"compound": "O=C(NCC(=O)N1CCN(c2ccccc2F)CC1)c1cccs1", "activity change, negative = inhibition": 35.7},
      {"compound": "O=C(CSc1n[nH]c(-c2cccnc2)n1)Nc1ccc(Cl)cc1", "activity change, negative = inhibition": 41.7},
      {"compound": "Cc1ccc2cc3cc(C(=O)N4CCCCCC4)oc3nc2c1", "Potency": "10 µM (active)"},
      {"compound": "Cc1cc(C(=O)NC2CCCc3c2cnn3-c2cccc(C)c2C)c(C)o1", "note": "(stereo not drawn)", "activity change, negative = inhibition": -111},
      {"compound": "O=C(c1ccc(Cl)cc1)n1cnc2ccccc21", "activity change, negative = inhibition": -14.8},
      {"compound": "O=C(NC1CCCCC1)c1ccc2c(=O)n(CC3CCCO3)c(=O)[nH]c2c1", "note": "(stereo not drawn)", "activity change, negative = inhibition": -16.1},
      {"compound": "O=C(CSc1n[nH]c(-c2cccnc2)n1)Nc1ccnc2ccccc12", "activity change, negative = inhibition": 0.985},
      {"compound": "CC(=O)/C(=N\\Nc1ccc(Cl)cc1Cl)Sc1cccc2cccnc12", "Potency": "3.16 µM (active)"},
      {"compound": "O=C(Nc1ccc(S(=O)(=O)N2CCCCC2)cc1)C1CC(=O)N(c2ccc(F)cc2)C1", "note": "(stereo not drawn)", "activity change, negative = inhibition": 31.8},
      {"compound": "COCCN1C(=O)C(=O)/C(=C(/O)c2ccc(S(=O)(=O)N3CCCCC3)cc2)C1c1ccc(OC)c(OC)c1", "note": "(stereo not drawn)", "activity change, negative = inhibition": -11.7},
      {"compound": "Cc1c(NC(=O)CSCc2ccccc2)cccc1C(=O)O", "activity change, negative = inhibition": -17.2},
      {"compound": "CCC(=O)c1ccc(OCC(=O)Nc2ccc3nc(C)sc3c2)cc1", "activity change, negative = inhibition": 15},
      {"compound": "CC(=O)c1ccc(N2Cc3ccccc3C2)cc1", "activity change, negative = inhibition": -1.29},
      {"compound": "CCOC(=O)c1c(NC(=S)NC)sc2c1CCCC2", "Potency": "0.891 µM (active)"},
      {"compound": "Cc1nnc(SCC(=O)N/N=C/c2cn(-c3ccccc3)nc2-c2ccc(F)cc2)n1-c1ccccc1", "activity change, negative = inhibition": -1.76},
      {"compound": "COc1cc(-n2c(C)nc3cc(C(=O)NCc4ccco4)ccc32)cc(OC)c1OC", "activity change, negative = inhibition": -10.6},
      {"compound": "CCS(=O)(=O)N1Cc2ccccc2CC1C(=O)Nc1nc2ccc(F)cc2s1", "note": "(stereo not drawn)", "Potency": "4.47 µM (active)"},
      {"compound": "COc1cc2c(C(=O)O)c(C)n(C)c2c2ccccc12", "activity change, negative = inhibition": 13.6},
      {"compound": "Cn1ncc2c(N3CCCCC3)nc(NCCCO)nc21", "activity change, negative = inhibition": -17.9},
      {"compound": "COc1cc2c(cc1OC)C(C)N(S(=O)(=O)c1cnc(Cl)c(Cl)c1)CC2", "note": "(stereo not drawn)", "activity change, negative = inhibition": 1.19},
      {"compound": "S=C(NCc1ccco1)Nc1ccc2c(c1)OCCO2", "activity change, negative = inhibition": -30.9},
      {"compound": "Cc1ccc(NC(=O)CSc2cccc3cccnc23)c(C)c1", "Potency": "10 µM (active)"},
      {"compound": "COC(=O)/C=C/C(=O)NCc1ccco1", "activity change, negative = inhibition": -21.6},
      {"compound": "O=C(NNC(=S)NCCCN1CCOCC1)c1ccncc1", "activity change, negative = inhibition": 0.729},
      {"compound": "O=C(Nc1ccc2c(c1)OCCO2)c1cnccn1", "activity change, negative = inhibition": -26.5},
      {"compound": "O=C(NC(Nc1nc2ccc([N+](=O)[O-])cc2s1)(C(F)(F)F)C(F)(F)F)c1ccccc1", "Potency": "6.31 µM (active)"},
      {"compound": "CC(=O)Nc1ccc(NS(=O)(=O)c2ccc3c(c2)NC(=O)CC(=O)N3)cc1", "activity change, negative = inhibition": -30.5},
      {"compound": "Cc1ccc(NC(=O)c2cc3ccccc3o2)cc1", "activity change, negative = inhibition": -8.5},
      {"compound": "O=C(Cc1ccc2c(c1)CCCC2)Nc1ccccc1Cl", "activity change, negative = inhibition": 8.31},
      {"compound": "Cc1cc(C)cc(NC(=S)NCc2ccc(F)cc2)c1", "Potency": "2.51 µM (active)"},
      {"compound": "COc1ccc(-n2cnc3cc(C(=O)NC4CCCC4)ccc32)cc1", "activity change, negative = inhibition": 22.4},
      {"compound": "Cc1ccc(C(=O)N(CC(=O)NC2CCCC2)c2ccc(F)cc2)s1", "activity change, negative = inhibition": -5.56},
      {"compound": "O=C(NCc1ccc2c(c1)OCO2)C(=O)NCC1OCCN1S(=O)(=O)c1ccc(F)cc1", "note": "(stereo not drawn)", "activity change, negative = inhibition": 52.2},
      {"compound": "CCCc1[nH]nc2c1C(c1ccc(OC(=O)c3ccco3)cc1)C(C#N)=C(N)O2", "note": "(stereo not drawn)", "activity change, negative = inhibition": -14.4},
      {"compound": "CCOC(=O)c1c(NC(=S)NC(=O)c2ccco2)sc2c1CCCC2", "Potency": "3.16 µM (active)"},
      {"compound": "N[C@@H](Cc1ccccc1)C(=O)N1CCC(C(=O)NCC(=O)Nc2ccc(F)cc2)CC1", "activity change, negative = inhibition": -3.33},
      {"compound": "COc1ccc(CNc2nc3c(c(=O)[nH]c(=O)n3C)n2Cc2ccccc2)cc1", "activity change, negative = inhibition": 8.46},
      {"compound": "O=c1cc(N2CCCCC2)c(-c2ccccc2)nn1Cc1cccc(F)c1", "activity change, negative = inhibition": -0.464},
      {"compound": "CC(C)(C)c1ccc(CN2C(=O)c3ccccc3S2(=O)=O)cc1", "activity change, negative = inhibition": 22.5},
      {"compound": "O=C1CCN(Cc2ccccc2)CCN1[C@H](CSc1ccccc1)c1ccccc1", "activity change, negative = inhibition": 6.36}
    ]}
  ]
}
